Assay outcomes: PubChem, National Center for Advancing Translational Sciences (NCATS)
Compounds with a hit are over-represented: about 2.9% of the library has one in this group of screens.
Pol eta inh = qHTS for Inhibitors of Polymerase Eta | DNA polymerase eta (Homo sapiens), Q9Y253 | recombinant Pol eta, fluorescent DNA replication assay | Potency, µM (highest dose often 114 µM), actives largely listed as inhibitors | hit rate 1.2% among 390,000 | AID 588591, 2011
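Fluorescent replication assay: 50 nM final substrate added after a 15 min room-temperature compound preincubation with 10 nM enzyme. Signal taken at 0 min and again at 10 min.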
ALOX12 inh = Primary qHTS assay for inhibitors of human arachidonate 12S-lipoxygenase (ALOX12): Round 2 | purified 12hLO, xylenol orange hydroperoxide absorbance | hit rate 1.1% among 580,000 | Potency, µM (highest dose often 108 µM), usual class: inhibitors
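Hydroperoxide product was detected by ferrous iron/xylenol orange as the 573 to 405 nm absorbance ratio. Arachidonic acid at 40 uM (final) was turned over for 30 min at room temperature by 150 nM human 12hLO, pH 7.0 Hepes buffer, after 15 min compound preincubation.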
POLB inh = qHTS Assay for Inhibitors of DNA Polymerase Beta. P06746. Pol beta primer extension/strand displacement, fluorescence kinetic. Potency, µM (top dose mostly 114 µM), most hits filed as inhibitors. hit rate 1.3% among 340,000. AID 485314, 2010
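Preincubation: enzyme (10 nM) with compound, 15 min, RT. Reaction: substrate added to 50 nM final. Reads: 0 and 10 min. Analysis: normalized, Hill fit.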
Pol kappa inh = qHTS for Inhibitors of Polymerase Kappa; Potency, µM (series often up to 107 µM), hits mostly inhibitors; DNA polymerase kappa (Homo sapiens), Q9UBT6; purified Pol kappa, fluorescent DNA synthesis assay, 10 min; AID 588579, 2011; hit rate 0.53% among 400,000
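10 nM Pol kappa preincubated 15 min at room temperature with compounds, then reaction started with substrate at 50 nM final. Fluorescence read kinetically at 0 and 10 min; buffer-only wells served as negative control.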
Pol iota inh = qHTS for Inhibitors of Polymerase Iota; DNA polymerase iota (Homo sapiens), Q9UNA4; Pol iota fluorescent replication assay, 10 min; Potency, µM (highest dose often 115 µM), actives largely listed as inhibitors; hit rate 1% among 390,000; AID 588590, 2011
Target sequence (Q9UNA4 whole entry, looked up): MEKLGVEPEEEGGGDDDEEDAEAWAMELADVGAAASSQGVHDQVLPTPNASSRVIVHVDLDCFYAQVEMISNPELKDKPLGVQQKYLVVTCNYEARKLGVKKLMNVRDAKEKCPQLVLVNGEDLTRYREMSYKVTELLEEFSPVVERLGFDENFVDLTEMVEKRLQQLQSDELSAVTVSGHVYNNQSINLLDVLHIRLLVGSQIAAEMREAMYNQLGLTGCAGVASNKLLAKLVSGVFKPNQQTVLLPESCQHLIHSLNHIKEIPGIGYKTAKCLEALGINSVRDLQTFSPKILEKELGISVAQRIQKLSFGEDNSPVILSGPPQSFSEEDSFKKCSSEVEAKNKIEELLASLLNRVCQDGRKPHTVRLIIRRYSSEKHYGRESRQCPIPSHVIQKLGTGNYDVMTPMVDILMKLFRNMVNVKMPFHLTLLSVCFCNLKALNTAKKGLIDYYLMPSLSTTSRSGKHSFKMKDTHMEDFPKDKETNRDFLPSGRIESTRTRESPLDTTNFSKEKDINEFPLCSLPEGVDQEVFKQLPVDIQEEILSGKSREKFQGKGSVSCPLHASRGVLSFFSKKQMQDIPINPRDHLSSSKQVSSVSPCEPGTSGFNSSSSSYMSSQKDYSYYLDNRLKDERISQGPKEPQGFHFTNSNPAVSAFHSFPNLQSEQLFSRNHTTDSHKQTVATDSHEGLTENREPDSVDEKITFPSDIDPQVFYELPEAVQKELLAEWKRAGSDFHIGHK
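Pol iota at 10 nM preincubated 15 min with compounds at room temperature; reaction started with fluorescent substrate, 50 nM final. Fluorescence read kinetically at 0 and 10 min; buffer-only wells as negative control.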
PI5P4Ka inh = qHTS for Inhibitors of phosphatidylinositol 5-phosphate 4-kinase (PI5P4K) | PI5P4Kalpha enzyme, ADP-Glo luminescence, 60 min; hits give low values | hit rate 1.2% among 330,000 | Phosphatidylinositol 5-phosphate 4-kinase type-2 alpha (Homo sapiens), P48426 | max response, %; active = max response of -50% or lower; inconclusive = between -30% and -50%; inactive = -30% or higher; note: value at the top dose of about 77 µM
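ADP-Glo luminescence end-point read after a 60 min room-temperature kinase reaction of PI5P4Kalpha plus substrate, initiated with ATP at 5 microM final. Buffer: 0.038 M HEPES pH 7.4, EGTA, 0.1% CHAPS, 5% DMSO.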
ADP-Glo interf = qHTS for Inhibitors of PI5P4K: ADP-Glo counter assay. shares compounds with PI5P4Ka inh. ADP-Glo detection counter-screen, luciferase luminescence, no enzyme. Potency, µM (highest dose often 76.9 µM), hits mostly inhibitors. 1,100 tested, under 10 active
Hits are given with their value. Unless noted, calls come from the whole dose curve; as a rule, active = well fitted curve in the direction sought with a large enough effect; inconclusive = small, poorly fitted or top-dose-only effect, or another doubt; inactive = no such curve, though single readings can be large; an effect the other way counts as inactive or inconclusive.

What do the screens show for `COc1ccc(F)cc1Nc1cnc2ccc(N(C)Cc3cccnc3)nn12`?
ALOX12 inh: inactive

What do the screens show for `O=C(c1ccc2c(c1)OCO2)N1CCC2(CC1)N=C(c1ccccc1)NO2`?
ALOX12 inh: inactive

How did CCn1cnnc1SCC(=O)c1[nH]c(C)c(C(=O)OC)c1C do in these assays?
ALOX12 inh: inactive

How did O=[N+]([O-])c1ccc2[nH]c(O)c(N=Nc3ccc(F)cc3)c2c1 do in these assays?
Pol eta inh: inactive; ALOX12 inh: inactive; POLB inh: inactive; Pol kappa inh: inactive; Pol iota inh: inactive; PI5P4Ka inh: inactive

What do the screens show for `COc1ccc(Cl)cc1NC(=O)CSc1nc2sccc2c(=O)[nH]1`?
Pol eta inh: inactive; ALOX12 inh: inactive; POLB inh: 56µM; Pol kappa inh: inactive; Pol iota inh: inactive; PI5P4Ka inh: -53; ADP-Glo interf: inactive

Results for CC(=O)Oc1ccc(C(=O)Nc2cccc(C(=O)c3ccc(C)c(C)c3)c2)cc1 ?
Pol eta inh: inactive; ALOX12 inh: inactive; POLB inh: inactive; Pol kappa inh: inactive; Pol iota inh: inactive; PI5P4Ka inh: -57; ADP-Glo interf: inactive

Results for Cn1c(=O)[nH]c2c(nc(-c3ccccc3)n2CCc2ccccc2)c1=O ?
ALOX12 inh: inactive

How did Cc1ccc([N+](=O)[O-])cc1S(=O)(=O)Nc1ccccn1 do in these assays?
Pol eta inh: inactive; POLB inh: inactive; Pol kappa inh: inactive; Pol iota inh: inactive; PI5P4Ka inh: inactive

What do the screens show for `COc1ccc(CN(C)C(=O)CSc2nc(-c3cccs3)nc3ccccc23)cc1OC`?
ALOX12 inh: inactive

Results for O=C(CN1CCN(c2ccccc2F)CC1)NCc1ccccc1 ?
Pol eta inh: inconclusive; ALOX12 inh: inactive; POLB inh: inactive; Pol kappa inh: inactive; Pol iota inh: inactive; PI5P4Ka inh: inactive; ADP-Glo interf: inactive

Results for CCOc1ccc(CC(=O)Nc2sc(Cc3ccccc3)c(C)c2C(N)=O)cc1OCC ?
Pol eta inh: inactive; ALOX12 inh: inactive; POLB inh: inactive; Pol kappa inh: inactive; Pol iota inh: inactive; PI5P4Ka inh: -53; ADP-Glo interf: inactive

What do the screens show for `COCCNC(=O)C1Cc2c(-c3ccc(NC(C)=O)cc3)ccnc2O1` (centres undefined)?
ALOX12 inh: inactive; PI5P4Ka inh: -66; ADP-Glo interf: inactive

What do the screens show for `Cc1cc(Nc2ccccc2C(=O)O)n2ncnc2n1`?
Pol eta inh: inactive; ALOX12 inh: inactive; ADP-Glo interf: inactive

How did Cc1cccc(C)c1NC(=O)C(c1ccccc1)n1c(=O)c(-c2ccco2)nc2ccccc21 (centres undefined) do in these assays?
ALOX12 inh: inconclusive; PI5P4Ka inh: -51.8; ADP-Glo interf: inactive

What do the screens show for `Cc1cccc(N=c2oc3cc(O)ccc3cc2C(N)=O)c1`?
Pol eta inh: inactive; ALOX12 inh: inconclusive; POLB inh: inactive; Pol kappa inh: inactive; Pol iota inh: inactive; PI5P4Ka inh: -55; ADP-Glo interf: inactive

What do the screens show for `Cc1cccc(C)c1NC(=O)C(c1ccc(C#N)cc1)n1c(=O)c(-c2ccco2)nc2ccccc21` (centres undefined)?
ALOX12 inh: 11.2µM; PI5P4Ka inh: -52.8; ADP-Glo interf: inactive

Results for COc1ccc(C2=NCCn3nc4cc(OC)ccc4c32)cc1 ?
Pol eta inh: inactive; ALOX12 inh: inconclusive; Pol kappa inh: inactive; Pol iota inh: inactive; PI5P4Ka inh: -82; ADP-Glo interf: inactive

What do the screens show for `Cc1ccccc1CC(=O)NC1CCCC1`?
ALOX12 inh: inactive
